Survival data for 98 compounds are collected here from PubChem BioAssay AID463173 (ICCB-Longwood Screening Facility, Harvard Medical School, 2010).

Hit rate of the full screen: of about 52,000 compounds, about 1,700 (3.3%) were called active. What follows is part of a selection rich in actives, with near analogues and random picks from the rest. Unmarked numbers belong to inactive results. Cut-off read from the data, not from the text of the source: active = survival mostly below about 52% (no sharp cut-off); inactive = mostly above about 56%.

This assay concerns Wild type. The assay can be described thus: S. aureus survival, RN4220 and DeltatarO strains – OD600, teichoic acid synthesis inhibitors, primary screen (AID 463173). To be noted: S. aureus RN4220 wild type/DeltatarO growth, OD600, 18 h, active compounds read low, screened at 18.75 µg/mL (by protocol).
Turning to `N#Cc1c(/N=C/c2ccc3c(c2)OCO3)oc(-c2ccccc2)c1-c1ccccc1`, the survival is 115%.
For the compound `O=C(Cn1c(=O)n(-c2ccccc2)c(=O)c2c3c(sc21)CCC3)c1ccc(Br)cc1`, the survival was 87%.
The value for `CCOC(=O)c1cnc2ccc(C)cc2c1Nc1ccc(OCc2ccccc2Cl)cc1` was 4% (active).
Turning to `CC1CCN(S(=O)(=O)c2ccc3c(c2)oc(=O)n3CC(=O)N2CCCCC2)CC1`, the survival was 76%.
For the compound `Nc1nc2n(n1)C(c1cccs1)CC(c1ccc(Cl)cc1Cl)N2` (stereo not drawn), the survival was 106%.
With `C/C(=N\NC(N)N)C1CCCCCCCCCCC1`, the survival is -1% (active).
The result for `CCN1C(=O)C(O)(C(C)C(=O)c2ccccc2)c2ccccc21` (stereo not drawn) reads 111%; that for `COc1ccc(OC)c(S(=O)(=O)N2CC=C(c3c(C)n(CC(=O)N4CCCC4)c4ccccc34)CC2)c1`, 83%.
In the case of `O=C(Cc1ccc(F)cc1)NC1CC(=O)N(c2ccccc2)C1` (stereo not drawn), the survival is 72%.
For the compound `CCOc1ccc(CCNC(=O)c2nn(-c3ccc(OC)c(Cl)c3)c(=O)c3c2c2ccccc2n3C)cc1OCC`, the survival was 88%.
In the case of `Cc1ccc(C(=O)N2CCCCC2)cc1NC(=O)c1nsc2ccccc12`, the survival was -6% (active).
For `CCS(=O)(=O)N1CCc2cc(C(=O)Nc3ccc(OC)cc3OC)ccc21`, the survival was 88%.
On to `COc1ccc(CNc2oc(COc3cccc(C)c3)nc2C#N)cc1`, for which the survival was 63%.
Take `CC(=O)c1ccc(NC(=O)COCc2cc(-c3ccco3)on2)cc1`: the survival is 129%.
Take `Cc1ccc(Cl)cc1NC(=O)CN1C(=O)C(C)(C)c2cc(S(=O)(=O)N3CCCCC3)ccc21`: the survival was 1% (active).
Consider `COc1cc2c(cc1NC(=O)COc1cc(C)cc(C)c1)oc1ccccc12`, for which the survival was 75%.
For the compound `COc1ccc(C)cc1NCc1nnc2n1CCCCC2`, the survival was -3% (active).
On to `CCCCN1C(=O)c2[nH]nc(-c3ccccc3O)c2C1c1ccc(OCc2ccccc2)c(OC)c1` (stereo not drawn), for which the survival was 64%.
Consider `CCCCOc1ccc(Cn2c(=O)oc3ccc(C)cc32)cc1OC`, for which the survival was 49%.
The value for `CC(C)CCn1c(SCc2cccc(F)c2)nc2ccsc2c1=O` was 76%; that for `CC(C)OC(=O)CSc1nnc(CNc2ccc(F)cc2)n1C1CCCCC1` was 108%; that for `COc1ccc(Cn2ccc3nc(C)c(C(=O)NCc4cccc(OC)c4)cc3c2=O)cc1` was 75%.
`COc1ccc(-c2ccnc3c(-c4ccc(F)cc4)c(C)nn23)cc1OC`: the survival was 79%.
On to `Cc1ccc(-n2c(SCC(=O)N3CCc4ccccc43)nc3c([nH]c4ccccc43)c2=O)cc1`, for which the survival is 120%.
In the case of `COc1ccc(CCNC(=O)c2cc(=O)[nH]c3ccc(S(=O)(=O)N4CCCCC4C)cc23)cc1OC` (stereo not drawn), the survival was 127%.
`Cc1cc(C)cc(NC(=O)CN2C(=O)CSc3ccc(S(=O)(=O)N4CCCC4)cc32)c1`: the survival is 88%.
Take `CCOc1ccccc1NC(c1nnc(-c2ccccc2)o1)c1ccc(F)cc1Cl` (stereo not drawn): the survival was 2% (active).
The result for `CCOC(=O)c1ccc(NC(=O)CSc2cn(CC(=O)N3CCCC3)c3ccccc23)cc1` reads 89%.
The value for `COc1cccc(OC)c1C(=O)Nc1cccc(-c2cn3ccsc3n2)c1` was 72%.
For the compound `COc1ccc2c(c1)c1c(c(=O)n(Cc3ccccc3)c(=O)n1CC(=O)NCc1ccc(C)cc1)n2C`, the survival is 82%.
In the case of `O=C(CSc1nc(=O)n(Cc2ccco2)c2c1CCC2)Nc1cccc(F)c1`, the survival is 72%.
For the compound `O=c1c(-c2cc(-c3ccccc3)nc3c2COc2ccc(Cl)cc2-3)coc2ccccc12`, the survival is 75%.
For the compound `COc1cc(NC(=O)CSc2nc3ncccc3o2)cc(OC)c1`, the survival was 57%.
Turning to `CCCN(C(=O)c1cc2c(s1)-c1ccccc1OC2)c1ccccc1F`, the survival was -2% (active).
Consider `N#Cc1cc2cc3c(cc2nc1N1CCCN(C(=O)c2ccccc2)CC1)OCO3`, for which the survival was 103%.
For the compound `NC(=O)CSc1ncc2c(n1)-c1ccccc1N(Cc1ccccc1)S2(=O)=O`, the survival is 69%.
The value for `COc1cccc(N2CCN(c3ncnc4c3nc3n4CCCCC3)CC2)c1` was -3% (active); that for `Cc1c(C(=O)OCC2CCCCC2)[nH]c2c1C(=O)CC(c1ccccc1Cl)C2` (stereo not drawn) was 92%; that for `COc1cc(C2CC(=O)N(Cc3ccc(F)cc3)c3ccccc3S2)cc(OC)c1OC` (stereo not drawn) was 72%.
With `Cc1ccc2oc(=O)n(CCNC(=O)Nc3ccc(Cl)cc3)c2c1`, the survival was 79%.
In the case of `CC(C)CCOc1ccc(Cn2c(=O)sc3ccccc32)cc1`, the survival is -3% (active).
Turning to `O=C(NCCc1ccccc1Cl)C1CCN(c2nc3ccccc3nc2C(F)(F)F)CC1`, the survival was 10% (active).
For `Cc1nc2c(C(=O)NCc3ccccc3Cl)cnn2c(C)c1Cc1ccccc1`, the survival is 85%.
On to `CCOc1ccc(-n2c(-c3ccc(Br)cc3)cc3c2CC(C)(C)CC3=O)cc1`, for which the survival is 8% (active).
Take `CCCN1C(=O)C(NC(=O)c2ccccc2OC)(C(F)(F)F)C(C(=O)OC)=C1C` (stereo not drawn): the survival is 78%.
As for `COc1ccc(Cl)cc1NC(=O)NCCc1c(C)nn(C)c1C`, the survival is -3% (active).
In the case of `CCC(C)NC(=O)CSc1nc2ccc(C(C)C)cc2cc1C#N` (stereo not drawn), the survival is 103%.
Consider `Cc1ccc2cccc(NC(=O)COc3cc(C)c(Cl)c(C)c3)c2n1`, for which the survival was 82%.
Consider `O=C(CSc1nc2ccccc2nc1Cc1ccc(Cl)cc1)NCCc1ccccc1`, for which the survival was 69%.
With `O=C(NCc1cccc(Cl)c1)c1cnc(N2CCCCC2)c2ccccc12`, the survival is 89%.
The result for `O=C(CSc1nc2ccsc2c(=O)n1Cc1ccccc1Cl)NCc1ccc(Cl)cc1` reads 75%; that for `COc1ccc(NC(=O)c2c(NC(=O)COc3ccccc3)sc3c2CCC(C(C)(C)C)C3)cc1` (stereo not drawn), 77%; that for `Cc1ccc(CNC(=O)C(=O)NCC(c2ccco2)S(=O)(=O)c2cccs2)cc1` (stereo not drawn), 75%.
As for `Cc1ccc(S(=O)(=O)N(CC(=O)N2CCC(C(N)=O)CC2)c2ccccc2F)cc1`, the survival was 98%.
In the case of `Cc1cccc(Cn2c(COc3ccc(Cl)cc3)nc3ccccc32)c1`, the survival was 61%.
As for `CCOc1ccc2ncc3c(-c4cccc(OC)c4)nn(-c4ccccc4)c3c2c1`, the survival was 125%.
As to `CCn1c(C(=O)NCc2ccc(F)cc2)cc2oc3ccccc3c21`, the survival was 115%.
The value for `CCCCCN1C(C(=O)c2ccccc2)=C(NC(C)=O)c2ccccc2S1(=O)=O` was 60%.
On to `CCN(CC)c1cc(NC2CCCCC2)c2c3c(onc13)-c1ccccc1C2=O`, for which the survival is 5% (active).
Consider `Clc1ccc(CCNC(c2cccc(Cl)c2)c2nnc(-c3ccccc3)o2)cc1` (stereo not drawn), for which the survival is 5% (active).
With `CCCCOc1ccc(CNC(=O)c2cnc3sc(N4CCCCCC4)nn3c2=O)cc1`, the survival is 91%.
With `COc1ccc(NC(=O)c2c(NC(=O)c3ccc(Br)cc3)sc3c2CCCC3)cc1`, the survival was 157%.
Turning to `Cc1ccccc1Cn1cc(CCC(=O)NC(C)c2ccccc2)c2ccccc21` (stereo not drawn), the survival is 84%.
`O=C(Cn1nc(-c2ccc(Cl)cc2)c2ccccc2c1=O)Nc1cccc(C(F)(F)F)c1`: the survival is 71%.
With `Cc1ccc(OCC(=O)Nc2nnc(SCc3cc(=O)n4cccc(C)c4n3)s2)cc1`, the survival was 64%.
For `CCc1cccc(C)c1NC(=O)c1cc(C)nc2c1c(C)nn2-c1cccc(Cl)c1C`, the survival is 78%.
For `CCc1ccccc1NS(=O)(=O)c1ccc2c(c1)CCN2C(=O)C1CC1`, the survival was 72%.
The value for `O=C(COCc1cc(-c2cccs2)on1)N1CCN(c2cccc(Cl)c2)CC1` was 10% (active); that for `Cc1ccc(-n2c(SCc3ccccc3F)nc3[nH]ncc3c2=O)cc1Cl` was 77%; that for `COc1cccc(-c2nc(CSCC(=O)NCCc3ccc(Cl)cc3)c(C)o2)c1` was -1% (active).
The result for `COc1ccccc1Cc1nc2ccccc2nc1SCC(=O)Nc1ccc2c(c1)OCO2` reads 45%.
Take `CC(=O)c1ccc(NC(=O)CCn2nc(C)c(S(=O)(=O)N3CCC(C)CC3)c2C)cc1`: the survival is -6% (active).
On to `CCOC(=O)C(C)(C)Sc1nnc(COc2ccccc2)n1CC`, for which the survival is 100%.
In the case of `CC(=O)Nc1ccc(S(=O)(=O)N2CCN(Cc3ccccc3Cl)CC2)cc1`, the survival is 117%.
Regarding `Cc1ccc(C(=O)CC2(O)C(=O)N(CCc3ccccc3)c3ccc(Br)cc32)cc1` (stereo not drawn), the survival was 24%.
With `COc1ccc(C(C)=O)cc1CSc1nc(NCCc2ccccc2)c2ccccc2n1`, the survival is 47%.
In the case of `CCc1ccc(C2NC(=O)c3[nH]nc(-c4cccc(OC)c4)c32)cc1` (stereo not drawn), the survival was 74%.
Regarding `COc1ccccc1-c1nnc(SCC(=O)OC(C)C)n1-c1ccccc1`, the survival was 115%.
Consider `CCOC(=O)c1scc(-c2ccc(C)cc2)c1S(=O)(=O)Nc1cc(OC)ccc1OC`, for which the survival was 76%.
The value for `CC(=O)Nc1ccc(NC(=O)C2CCN(c3c(NC(C)=O)c(C)nn3-c3ccccc3)CC2)cc1` was 63%; that for `COc1ccc(N2CCN(c3oc(/C=C/c4ccccc4OC)nc3C#N)CC2)cc1` was 86%; that for `CSc1ncc(C(=O)N2CCN(c3cccc(C(F)(F)F)c3)CC2)c(C)n1` was 73%.
The value for `COc1ccc(OC)c(CC2C(=O)Nc3ccc(Br)cc32)c1` (stereo not drawn) was 84%.
As to `CCC(=O)NCc1nc2ccccc2n1Cc1ccccc1`, the survival was 106%.
The value for `CCN(CC)C(=O)CSc1nsc(SCC(=O)N(CC)CC)c1C#N` was 102%.
As to `Cc1c(Cl)cccc1NC(=O)Cn1c(=O)n(Cc2nc(-c3ccccc3)no2)c(=O)c2cc3c(cc21)OCO3`, the survival was 135%.
In the case of `Cn1nnc2c(N3CCN(c4ccc(F)cc4)CC3)ncnc21`, the survival was 80%.
The result for `COc1ccc(C2C=C(c3ccc(Br)cc3)Nc3nnnn32)c(OC)c1` (stereo not drawn) reads 66%.
Turning to `Cc1ccc(-n2cc(-c3ccccc3)c3c(N4CCCCC4)ncnc32)cc1`, the survival was 80%.
With `CCOC(=O)c1cccc(NC(=O)CCSCCc2ccccn2)c1`, the survival was 68%.
Regarding `CC(C)(C)OC(=O)N1CCC(c2c(C(=O)NCCN3CCOCC3)cnn2-c2ccc(F)cc2F)CC1`, the survival is -3% (active).
As for `Cc1nc(SCc2cccc(Cl)c2)nc2c1CCCC2`, the survival was -8% (active).
In the case of `NC(=O)c1ccccc1NC(=O)c1ccc(-c2ccc(Br)cc2)o1`, the survival was 95%.
On to `CCc1nn(CC(=O)NCc2cccc(OC)c2)c(=O)c2cc3cc(F)ccc3n12`, for which the survival was 69%.
Consider `O=C(NCCN1CCOCC1)N1CCNC1=O`, for which the survival was 110%.
On to `CCc1ccccc1NS(=O)(=O)c1ccc2[nH]cc(C(=O)NC3CCCC3)c(=O)c2c1`, for which the survival was 42%.
Consider `CCS(=O)(=O)N1CCC(NC(=O)c2ccccc2Cl)CC1`, for which the survival was 127%.
`CCOc1ccc(CNC(=O)CN2C(=O)CCn3nc(-c4cn(C)c5ccccc45)cc32)cc1OC`: the survival is -6% (active).
